The panel holds about 83,000 compounds, 20% with a hit somewhere; the sample as a whole holds those more often.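 In brief: 96-well plates, 48 h treatment, single concentration, percent growth endpoint.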 Values without a mark were called inactive. Active and inactive are the calls of the source. Rule for the calls: active = growth percent below 10; inactive = the rest.

The test system of the first assay is SK-MEL-2 melanoma. Briefly: NCI-60 one-dose screen, 48 h (100 = growth as untreated, 0 = no growth, -100 = all killed). Conditions: 10 µM unless noted.
Turning to `CC[C@H](C)C(=O)O[C@H]1CCC=C2C=C[C@H](C)[C@H](CC[C@@H]3CC=CC(=O)O3)[C@H]21`, the growth was 81.7%.

For the compound `COc1cc(CCC[P+](c2ccccc2)(c2ccccc2)c2ccccc2)c(OC)c(OC)c1OC`, the growth is 80.5%.

In the case of `COc1ccc(C(=O)/C=C/c2sc(Cl)nc2Cl)cc1`, the growth is 39.8%.

For `COc1ccc(C(=S)N2CCN(c3cccc(C)c3)CC2)cc1OC`, the growth is 34%.

On to `Cc1cc2nc3ccc(N=Nc4ccc(N(C)C)cc4)cc3n(-c3ccccc3)c-2cc1=N`, for which the growth was -94.6% (active).

On to `CC(=O)CC(c1cccs1)c1c(-c2ccccc2)[nH]c2ccccc12` (stereo unspecified), for which the growth is 94.6%.

As to `COc1ccc(-n2c(N)c(-c3nc4ccccc4[nH]3)cc(C#N)c2=O)cc1`, the growth is 105%.

Take `Cc1ncc(C(=O)Nc2ccc(CN3CCN(C)CC3)c(C(F)(F)F)c2)cc1C#Cc1ccc(N)nc1`: the growth was -55% (active).

For the compound `COC(=O)/C=C1\S/C(=N\Nc2ccc([N+](=O)[O-])cc2[N+](=O)[O-])N(C2CCCCC2)C1=O`, the growth was 90.5%.

For the compound `COc1c(B(O)O)cc(F)cc1-c1nc2ccc3[nH]ncc3c2c2c1CCCC2`, the growth was 18.7%.

As for `CCCCCCN1C(=O)/C(=c2\sc3n(c2=O)C2C(NN=3)N(CC)C(=O)N2CC)c2ccccc21` (stereo unspecified), the growth was 50.1%.

Turning to `S=c1nc(-c2ccccc2)oc(=NC2CCCCC2)n1C1CCCCC1`, the growth was 37.9%.

Consider `CNC(=O)c1[nH]cc(-c2ccccc2)c1-c1cc(OC)c2c(c1OC)OCO2`, for which the growth is 102%.

Turning to `CCCCCCN(CCCCCC)c1ccc(/C=C2/SC(=O)NC2=O)c(C)c1`, the growth is 83%.

In the case of `CC(=O)OC[C@H]1OC(Sc2sc(C(=O)c3ccc(Br)cc3)c(N)c2-c2nc3ccccc3s2)[C@H](OC(C)=O)[C@@H](OC(C)=O)[C@H]1OC(C)=O` (stereo partly specified), the growth is 112%.

Take `N#Cc1ccc(NC(=O)c2sc3nc4c(cc3c2N)C(=O)CCC4)cc1`: the growth is 83%.

`NS(=O)(=O)c1ccc(-n2nc(-c3ccc(Cl)cc3)c3ccccc3c2=O)cc1`: the growth was 110%.

Take `COc1cccc(OC)c1C(=O)N[C@@H]1C(=O)N2[C@@H]1SC(C)(C)[C@@H]2C(=O)O`: the growth is 101%.

`N/C(=N\c1nc2ccccc2s1)NC(=O)Nc1cccc2ccccc12`: the growth is 38.7%.

For `COc1ccc(/C=C/c2c(C(=O)/C=C/c3ccc(C(F)(F)F)cc3)c(C)nc3ccccc23)cc1`, the growth is -12.1% (active).

For `COc1c(B(O)O)cc(C)cc1-c1nc2ccc3[nH]ncc3c2c2c1CCCC2`, the growth was 102%.

Consider `COc1cc(C(=O)c2cc(C)c3[nH]c4ccc(O)cc4c3c2C)cc(OC)c1OC`, for which the growth was 62.3%.

As for `COc1ccc(/C=C/c2c(C(=O)/C=C/c3ccc(Cl)cc3)c(C)nc3ccccc23)cc1`, the growth was 45.7%.

Take `O=c1ccc(N=Nc2ccc([N+](=O)[O-])cc2)ccc1O`: the growth was 28.1%.

In a further assay the test system is EKVX NSCLC. Described as above. Particulars: 10 µM unless noted.
Take `CN(C)c1ccc2nc3ccc(=[N+](C)C)c([N+](=O)[O-])c-3sc2c1`: the growth is 25%.

`COc1cc(C(=O)/C=C/c2c(Cl)nc3sccn23)cc(OC)c1OC`: the growth was 90.7%.

As for `CNc1ccc(Nc2cccc(C)c2)c2c1C(=O)c1ccccc1C2=O`, the growth was 164%.

Turning to `Cc1cc(O)c(C2=NN(c3ccc(S(N)(=O)=O)cc3)C(c3ccccc3O)C2)cc1Cl` (stereo unspecified), the growth is -2.37% (active).

On to `CCN1C(=O)N(CC)C2Nn3c(s/c(=C4\C(=O)N(CCC(C)C)c5ccccc54)c3=O)=NC21` (stereo unspecified), for which the growth is 67.1%.

Regarding `C=C(C)[C@@H]1CC[C@]2(N=C=O)CC[C@]3(C)[C@H](CC[C@@H]4[C@@]5(C)Cc6c([nH]c7ccccc67)C(C)(C)[C@@H]5CC[C@]43C)[C@@H]12`, the growth was 89%.

Regarding `O=C1CSC(c2c(Cl)cccc2Cl)N1c1nc(Cl)cc(=O)[nH]1` (stereo unspecified), the growth was 119%.

For the compound `COc1ccc(OC)c(/C=C/C(=O)N/N=C/c2ccccc2)c1`, the growth is 64%.

Regarding `Oc1ccc(-c2nc3ccc4[nH]ncc4c3c3c2CCCC3)c2cccnc12`, the growth is -23.1% (active).

As to `Cc1cc(O)c(C2=NN(c3ccc(S(N)(=O)=O)cc3)C(/C=C/c3ccccc3)C2)cc1Cl` (stereo unspecified), the growth is 68.8%.

As for `COc1ccc(C2=Nn3c(nnc3-c3cc(Cl)cc(Cl)c3Cl)SC2)cc1`, the growth was 41.3%.

Turning to `O=S(=O)(NCCCNc1cc(-c2c(-c3cccc(O)c3)nc3sccn23)ccn1)c1cccc2ccccc12`, the growth is 50%.

Take `c1cc(-c2nnc(SSc3ncnc4nc[nH]c34)o2)ccn1`: the growth is 82.3%.

As to `CC[C@H](C)C(=O)O[C@H]1CCC=C2C=C[C@H](C)[C@H](CC[C@@H]3CC=CC(=O)O3)[C@H]21`, the growth is 110%.

Turning to `COc1cc(CCC[P+](c2ccccc2)(c2ccccc2)c2ccccc2)c(OC)c(OC)c1OC`, the growth was 72.7%.

With `COc1ccc(C(=O)/C=C/c2sc(Cl)nc2Cl)cc1`, the growth is 65.2%.

For `COc1ccc(C(=S)N2CCN(c3cccc(C)c3)CC2)cc1OC`, the growth was 102%.

As for `Cc1cc2nc3ccc(N=Nc4ccc(N(C)C)cc4)cc3n(-c3ccccc3)c-2cc1=N`, the growth is -94.6% (active).

Consider `CC(=O)CC(c1cccs1)c1c(-c2ccccc2)[nH]c2ccccc12` (stereo unspecified), for which the growth is 72.6%.

With `COc1ccc(-n2c(N)c(-c3nc4ccccc4[nH]3)cc(C#N)c2=O)cc1`, the growth was 79.1%.

With `Cc1ncc(C(=O)Nc2ccc(CN3CCN(C)CC3)c(C(F)(F)F)c2)cc1C#Cc1ccc(N)nc1`, the growth is 9.23% (active).

As for `COC(=O)/C=C1\S/C(=N\Nc2ccc([N+](=O)[O-])cc2[N+](=O)[O-])N(C2CCCCC2)C1=O`, the growth was 78.5%.

For the compound `COc1c(B(O)O)cc(F)cc1-c1nc2ccc3[nH]ncc3c2c2c1CCCC2`, the growth is 10.2%.

For `CCCCCCN1C(=O)/C(=c2\sc3n(c2=O)C2C(NN=3)N(CC)C(=O)N2CC)c2ccccc21` (stereo unspecified), the growth was 65%.

As to `S=c1nc(-c2ccccc2)oc(=NC2CCCCC2)n1C1CCCCC1`, the growth was 24.4%.

In the case of `CNC(=O)c1[nH]cc(-c2ccccc2)c1-c1cc(OC)c2c(c1OC)OCO2`, the growth is 98%.

For `CCCCCCN(CCCCCC)c1ccc(/C=C2/SC(=O)NC2=O)c(C)c1`, the growth was 79.1%.

Regarding `CC(=O)OC[C@H]1OC(Sc2sc(C(=O)c3ccc(Br)cc3)c(N)c2-c2nc3ccccc3s2)[C@H](OC(C)=O)[C@@H](OC(C)=O)[C@H]1OC(C)=O` (stereo partly specified), the growth was 80.5%.

Regarding `N#Cc1ccc(NC(=O)c2sc3nc4c(cc3c2N)C(=O)CCC4)cc1`, the growth was 93.6%.

Take `NS(=O)(=O)c1ccc(-n2nc(-c3ccc(Cl)cc3)c3ccccc3c2=O)cc1`: the growth was 82.5%.

Consider `COc1cccc(OC)c1C(=O)N[C@@H]1C(=O)N2[C@@H]1SC(C)(C)[C@@H]2C(=O)O`, for which the growth is 104%.

On to `N/C(=N\c1nc2ccccc2s1)NC(=O)Nc1cccc2ccccc12`, for which the growth is 40.2%.

`COc1ccc(/C=C/c2c(C(=O)/C=C/c3ccc(C(F)(F)F)cc3)c(C)nc3ccccc23)cc1`: the growth is -18.7% (active).

In the case of `COc1c(B(O)O)cc(C)cc1-c1nc2ccc3[nH]ncc3c2c2c1CCCC2`, the growth is 54.2%.

With `COc1cc(C(=O)c2cc(C)c3[nH]c4ccc(O)cc4c3c2C)cc(OC)c1OC`, the growth is 35.9%.

Turning to `COc1ccc(/C=C/c2c(C(=O)/C=C/c3ccc(Cl)cc3)c(C)nc3ccccc23)cc1`, the growth was 47.9%.

As for `O=c1ccc(N=Nc2ccc([N+](=O)[O-])cc2)ccc1O`, the growth is 5.14% (active).

For the origin of these results see PubChem BioAssay (NCI).
